Here are results for 24 sequences from publication PMC11006913.

What all share (assay): PBM; 200 nM protein, PBS
Holding throughout (settings): dsDNA, one strand shown

The target of experiment [1] is NKX2-5 (Homo sapiens, UniProt P52952 125-210, R139K).
Experiment [2] deals with NKX2-5 (Homo sapiens, UniProt P52952 125-210).
For experiment [3], the target named is T1, NKX2-4 (Homo sapiens, UniProt Q9H2Z4 175-261, P217L).
T1 sequence: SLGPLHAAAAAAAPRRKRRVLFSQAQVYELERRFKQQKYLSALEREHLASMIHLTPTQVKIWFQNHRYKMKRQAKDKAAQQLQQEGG

In experiment [4] the target is T2, NKX2-4 (Homo sapiens, UniProt Q9H2Z4 175-261, T231S).
T2 sequence: T1 sequence with L43P, T57S

Experiment [5] deals with T3, NKX2-4 (Homo sapiens, UniProt Q9H2Z4 175-261).
T3 sequence: T1 sequence with L43P

For experiment [6], the target named is T4, NKX2-6 (Homo sapiens, UniProt A6NCS4 118-204, R150C).
T4 sequence: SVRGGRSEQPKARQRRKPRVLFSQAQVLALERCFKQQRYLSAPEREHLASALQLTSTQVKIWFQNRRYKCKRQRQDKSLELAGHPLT

The target of experiment [7] is T5, NKX2-6 (Homo sapiens, UniProt A6NCS4 118-204).
T5 sequence: T4 sequence with C33R

Experiment [8] addresses T6, NKX2-4 (Homo sapiens, UniProt Q9H2Z4 175-261, R246Q).
T6 sequence: T1 sequence with L43P, R72Q

Experiment [9] concerns the target T7, NKX2-6 (Homo sapiens, UniProt A6NCS4 118-204, F151L).
T7 sequence: T4 sequence with C33R, F34L

The target of experiment [10] is NKX3-2 (Homo sapiens, UniProt P78367 192-278, P234S).
Experiment [11] addresses NKX3-2 (Homo sapiens, UniProt P78367 192-278).
Experiment [12] concerns the target PRRX1 (Homo sapiens, UniProt P54821 80-166, F113S).
In experiment [13] the target is HOXB6 (Homo sapiens, UniProt P17509 132-218, K202E).
In experiment [14] the target is HOXA2 (Homo sapiens, UniProt O43364 129-215, R185T).
Experiment [15] addresses HOXA2 (Homo sapiens, UniProt O43364 129-215, R185K).
The target in experiment [16] is HOXA2 (Homo sapiens, UniProt O43364 129-215, Y150S).
Experiment [17] concerns the target HOXA2 (Homo sapiens, UniProt O43364 129-215).

Residue numbers refer to the chain shown, from its start.

Chain of HOXB6 (P17509 132-218 K202E): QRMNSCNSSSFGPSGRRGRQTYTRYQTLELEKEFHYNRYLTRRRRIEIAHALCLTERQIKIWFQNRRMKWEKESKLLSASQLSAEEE
Chain of NKX3-2 (Homo sapiens, UniProt P78367 192-278, P234S) (P78367 192-278 P234S): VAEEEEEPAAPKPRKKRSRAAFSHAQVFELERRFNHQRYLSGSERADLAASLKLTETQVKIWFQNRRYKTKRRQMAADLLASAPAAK
Chain of PRRX1 (P54821 80-166 F113S): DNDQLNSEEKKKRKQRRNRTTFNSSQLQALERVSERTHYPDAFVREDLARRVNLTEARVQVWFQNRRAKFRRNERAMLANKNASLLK
Chain of NKX2-5 (Homo sapiens, UniProt P52952 125-210) (P52952 125-210): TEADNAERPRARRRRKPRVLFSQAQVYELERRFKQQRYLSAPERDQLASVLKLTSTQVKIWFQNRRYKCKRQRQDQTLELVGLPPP
Chain of NKX2-5 (Homo sapiens, UniProt P52952 125-210, R139K) (P52952 125-210 R139K): as the sequence (P52952 125-210) above, with R15K counted along it
Chain of NKX3-2 (Homo sapiens, UniProt P78367 192-278) (P78367 192-278): as the sequence (P78367 192-278 P234S) above, with S43P counted along it
Chain of HOXA2 (Homo sapiens, UniProt O43364 129-215) (O43364 129-215): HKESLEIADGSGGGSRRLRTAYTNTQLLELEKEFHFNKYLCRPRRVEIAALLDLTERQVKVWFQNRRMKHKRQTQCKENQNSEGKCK
Chain of HOXA2 (Homo sapiens, UniProt O43364 129-215, R185T) (O43364 129-215 R185T): as the sequence (O43364 129-215) above, with R57T counted along it
Chain of HOXA2 (Homo sapiens, UniProt O43364 129-215, R185K) (O43364 129-215 R185K): as the sequence (O43364 129-215) above, with R57K counted along it
Chain of HOXA2 (Homo sapiens, UniProt O43364 129-215, Y150S) (O43364 129-215 Y150S): as the sequence (O43364 129-215) above, with Y22S counted along it

As to CCAGCCAG, the binding signal in [1] is 8.68 upbm affinity estimate (log intensity, higher = more binding, comparable within an allelic series); in experiment [2] it was 8.64 upbm affinity estimate (log intensity, higher = more binding, comparable within an allelic series).

In the case of TCAAGTGA, the binding signal in experiment [1] was 12.5 upbm affinity estimate (log intensity, higher = more binding, comparable within an allelic series); in experiment [3], 12.5 upbm affinity estimate (log intensity, higher = more binding, comparable within an allelic series); in [4], 13 upbm affinity estimate (log intensity, higher = more binding, comparable within an allelic series); in [5], 12.4 upbm affinity estimate (log intensity, higher = more binding, comparable within an allelic series); in experiment [6], 11.7 upbm affinity estimate (log intensity, higher = more binding, comparable within an allelic series); in [7], 13.5 upbm affinity estimate (log intensity, higher = more binding, comparable within an allelic series). The binding signal in [8] is 13.1 upbm affinity estimate (log intensity, higher = more binding, comparable within an allelic series); in experiment [9], 10.5 upbm affinity estimate (log intensity, higher = more binding, comparable within an allelic series); in experiment [2], 12.4 upbm affinity estimate (log intensity, higher = more binding, comparable within an allelic series).

Consider AAGTGGAC, for which the binding signal is 12.5 upbm affinity estimate (log intensity, higher = more binding, comparable within an allelic series) in [1]; 12.4 upbm affinity estimate (log intensity, higher = more binding, comparable within an allelic series) in experiment [3]; 12.9 upbm affinity estimate (log intensity, higher = more binding, comparable within an allelic series) in [4]; 11.8 upbm affinity estimate (log intensity, higher = more binding, comparable within an allelic series) in experiment [6]; 13.4 upbm affinity estimate (log intensity, higher = more binding, comparable within an allelic series) in experiment [7]; 10.4 upbm affinity estimate (log intensity, higher = more binding, comparable within an allelic series) in experiment [9]. For the same sequence, the binding signal in [10] was 12.7 upbm affinity estimate (log intensity, higher = more binding, comparable within an allelic series); in [2] it was 12.4 upbm affinity estimate (log intensity, higher = more binding, comparable within an allelic series); in experiment [11], 12.8 upbm affinity estimate (log intensity, higher = more binding, comparable within an allelic series).

Turning to AGCCGACA, the binding signal was 8.87 upbm affinity estimate (log intensity, higher = more binding, comparable within an allelic series) in experiment [1]; 9.45 upbm affinity estimate (log intensity, higher = more binding, comparable within an allelic series) in experiment [12]; 9.05 upbm affinity estimate (log intensity, higher = more binding, comparable within an allelic series) in [2].

On to AGTCCCGG, for which the binding signal in [1] is 8.88 upbm affinity estimate (log intensity, higher = more binding, comparable within an allelic series); in experiment [7] it was 9.31 upbm affinity estimate (log intensity, higher = more binding, comparable within an allelic series); in experiment [9] it was 9.26 upbm affinity estimate (log intensity, higher = more binding, comparable within an allelic series); in experiment [2], 8.88 upbm affinity estimate (log intensity, higher = more binding, comparable within an allelic series).

Turning to CCTACGGA, the binding signal in experiment [1] was 8.68 upbm affinity estimate (log intensity, higher = more binding, comparable within an allelic series); in [13], 9.05 upbm affinity estimate (log intensity, higher = more binding, comparable within an allelic series); in experiment [2], 8.68 upbm affinity estimate (log intensity, higher = more binding, comparable within an allelic series).

In the case of AGGCCAGC, the binding signal in [1] was 8.71 upbm affinity estimate (log intensity, higher = more binding, comparable within an allelic series); in [2] it was 8.67 upbm affinity estimate (log intensity, higher = more binding, comparable within an allelic series).

CCGCCTCC: the binding signal in [1] is 8.96 upbm affinity estimate (log intensity, higher = more binding, comparable within an allelic series); in experiment [12] it was 9.25 upbm affinity estimate (log intensity, higher = more binding, comparable within an allelic series); in experiment [2], 9 upbm affinity estimate (log intensity, higher = more binding, comparable within an allelic series).

As for ACCGGTCC, the binding signal in experiment [1] is 8.75 upbm affinity estimate (log intensity, higher = more binding, comparable within an allelic series); in experiment [2] it was 8.88 upbm affinity estimate (log intensity, higher = more binding, comparable within an allelic series).

As for CAGAGCCG, the binding signal in experiment [1] was 8.74 upbm affinity estimate (log intensity, higher = more binding, comparable within an allelic series); in [13], 8.99 upbm affinity estimate (log intensity, higher = more binding, comparable within an allelic series); in [2], 8.8 upbm affinity estimate (log intensity, higher = more binding, comparable within an allelic series).

For CCGGACCG, the binding signal was 8.49 upbm affinity estimate (log intensity, higher = more binding, comparable within an allelic series) in experiment [1] and 8.49 upbm affinity estimate (log intensity, higher = more binding, comparable within an allelic series) in experiment [2].

As to ACGGGGGC, the binding signal in experiment [1] is 9.14 upbm affinity estimate (log intensity, higher = more binding, comparable within an allelic series); in experiment [2], 9.01 upbm affinity estimate (log intensity, higher = more binding, comparable within an allelic series).

With ACACCGGG, the binding signal in experiment [1] is 8.93 upbm affinity estimate (log intensity, higher = more binding, comparable within an allelic series); in experiment [2], 8.94 upbm affinity estimate (log intensity, higher = more binding, comparable within an allelic series).

For the sequence CACCCCCG, the binding signal in experiment [1] was 8.95 upbm affinity estimate (log intensity, higher = more binding, comparable within an allelic series); in [2], 9 upbm affinity estimate (log intensity, higher = more binding, comparable within an allelic series).

Regarding AGCCCGGG, the binding signal is 8.84 upbm affinity estimate (log intensity, higher = more binding, comparable within an allelic series) in experiment [1]; 7.03 upbm affinity estimate (log intensity, higher = more binding, comparable within an allelic series) in [14]; 10.2 upbm affinity estimate (log intensity, higher = more binding, comparable within an allelic series) in [15]; 10.4 upbm affinity estimate (log intensity, higher = more binding, comparable within an allelic series) in experiment [16]; 10.4 upbm affinity estimate (log intensity, higher = more binding, comparable within an allelic series) in experiment [10]; 7.06 upbm affinity estimate (log intensity, higher = more binding, comparable within an allelic series) in experiment [17]. Further, the binding signal was 8.8 upbm affinity estimate (log intensity, higher = more binding, comparable within an allelic series) in [2] and 10.3 upbm affinity estimate (log intensity, higher = more binding, comparable within an allelic series) in experiment [11].

For the sequence CCCAACGG, the binding signal is 8.75 upbm affinity estimate (log intensity, higher = more binding, comparable within an allelic series) in experiment [1] and 8.76 upbm affinity estimate (log intensity, higher = more binding, comparable within an allelic series) in experiment [2].

Take ACCGTGTC: the binding signal in experiment [1] was 8.73 upbm affinity estimate (log intensity, higher = more binding, comparable within an allelic series); in experiment [2], 8.93 upbm affinity estimate (log intensity, higher = more binding, comparable within an allelic series).

As to CAGCCCCC, the binding signal in experiment [1] is 8.75 upbm affinity estimate (log intensity, higher = more binding, comparable within an allelic series); in experiment [2] it was 8.67 upbm affinity estimate (log intensity, higher = more binding, comparable within an allelic series).

With CGCACTTA, the binding signal in experiment [1] is 12.6 upbm affinity estimate (log intensity, higher = more binding, comparable within an allelic series); in experiment [6], 11.8 upbm affinity estimate (log intensity, higher = more binding, comparable within an allelic series); in [7], 13.5 upbm affinity estimate (log intensity, higher = more binding, comparable within an allelic series); in experiment [8], 12.9 upbm affinity estimate (log intensity, higher = more binding, comparable within an allelic series); in experiment [9], 10.9 upbm affinity estimate (log intensity, higher = more binding, comparable within an allelic series); in [10] it was 12.6 upbm affinity estimate (log intensity, higher = more binding, comparable within an allelic series). Moreover, the binding signal in experiment [2] was 12.5 upbm affinity estimate (log intensity, higher = more binding, comparable within an allelic series); in experiment [11], 12.7 upbm affinity estimate (log intensity, higher = more binding, comparable within an allelic series).

CGCCTACC: the binding signal in experiment [1] was 8.86 upbm affinity estimate (log intensity, higher = more binding, comparable within an allelic series); in experiment [12], 9.18 upbm affinity estimate (log intensity, higher = more binding, comparable within an allelic series); in [2], 8.84 upbm affinity estimate (log intensity, higher = more binding, comparable within an allelic series).

Consider ACGCCCGG, for which the binding signal in [1] was 8.77 upbm affinity estimate (log intensity, higher = more binding, comparable within an allelic series); in experiment [13], 8.95 upbm affinity estimate (log intensity, higher = more binding, comparable within an allelic series); in experiment [2] it was 8.74 upbm affinity estimate (log intensity, higher = more binding, comparable within an allelic series).

For CGGCGCCG, the binding signal in [1] was 9.06 upbm affinity estimate (log intensity, higher = more binding, comparable within an allelic series); in experiment [12] it was 9.2 upbm affinity estimate (log intensity, higher = more binding, comparable within an allelic series); in [2], 9.14 upbm affinity estimate (log intensity, higher = more binding, comparable within an allelic series).

As for CACTTAGC, the binding signal was 12.6 upbm affinity estimate (log intensity, higher = more binding, comparable within an allelic series) in [1]; 9.83 upbm affinity estimate (log intensity, higher = more binding, comparable within an allelic series) in experiment [12]; 11.7 upbm affinity estimate (log intensity, higher = more binding, comparable within an allelic series) in experiment [6]; 13.5 upbm affinity estimate (log intensity, higher = more binding, comparable within an allelic series) in experiment [7]; 10.8 upbm affinity estimate (log intensity, higher = more binding, comparable within an allelic series) in experiment [9]; 12.9 upbm affinity estimate (log intensity, higher = more binding, comparable within an allelic series) in experiment [10]. The binding signal in [2] is 12.5 upbm affinity estimate (log intensity, higher = more binding, comparable within an allelic series); in [11], 13 upbm affinity estimate (log intensity, higher = more binding, comparable within an allelic series).

For GCTGGGCC, the binding signal in experiment [1] was 8.63 upbm affinity estimate (log intensity, higher = more binding, comparable within an allelic series); in experiment [2] it was 8.61 upbm affinity estimate (log intensity, higher = more binding, comparable within an allelic series).
